About 83,000 compounds went through this panel and 20% of them were active in at least one assay; those are over-represented in the sample as a whole.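 Interpretation: 100, growth as untreated; towards 0, rising growth inhibition; 0, no net growth; 0 to -100, cell death. Compounds scoring below 10 were considered active.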 Values without a mark were called inactive. Activity calls are given as the source filed them.
Columns and labels:
Experiment in all cases: NCI-60 one-dose screen, 48 h (100 = growth as untreated, 0 = no growth, -100 = all killed)
Conditions in all cases: 10 µM
[1] = test system: DU-145 prostate
[2] = test system: K-562 leukemia
[3] = test system: MALME-3M melanoma
[4] = test system: MDA-MB-231 breast
[5] = test system: RXF 393 renal
[6] = test system: SF-268 CNS
[7] = test system: SF-295 CNS
[8] = test system: SF-539 CNS
[9] = test system: UACC-257 melanoma
[10] = test system: M14 melanoma
[11] = test system: HCT-15 colon
[12] = test system: HT29 colon
[13] = test system: SNB-75 CNS
[14] = test system: SNB-19 CNS
[15] = test system: U251 CNS
[16] = test system: PC-3 prostate
[17] = test system: SK-MEL-5 melanoma
[18] = test system: LOX IMVI melanoma
[19] = test system: SK-MEL-28 melanoma
[20] = test system: UACC-62 melanoma

SMILES | growth [1] | growth [2] | growth [3] | growth [4] | growth [5] | growth [6] | growth [7] | growth [8] | growth [9] | growth [10] | growth [11] | growth [12] | growth [13] | growth [14] | growth [15] | growth [16] | growth [17] | growth [18] | growth [19] | growth [20]
O=C(c1ccc(O)cc1)C1[C@H](c2ccc(Br)cc2)[C@@H](c2ccccc2)NC12C(=O)Nc1ccccc12 (some centres undefined) | 49.1% | 35.3% | 43.6% | -40.8% (active) | -16.4% (active) | 35.5% | 29.9% | 41.2% | 75.9% | 51.7% | 24.6% | -9.34% (active) | 46.5% | 47.8% | 22% | 32.1% | 30.1% | -96.9% (active) | 78.5% | 
Cc1cccc(NC(=O)CSc2nc3ccc(F)cc3c(=O)n2-c2ccc(Cl)cc2)c1C | 69.6% | 84.3% | 65.5% | 51.8% | 18.8% | 59.1% | 57.5% | 25.7% | 87.7% | 74% | 70.5% | 76.3% | -20.7% (active) | 7.05% (active) | 48.8% | 68.9% | 88.2% |  | 74.3% | 80.8%
O=C(c1ccc(O)cc1)C1[C@H](c2ccccc2Br)[C@@H](c2ccccc2)NC12C(=O)Nc1ccc(Cl)cc12 (some centres undefined) | 32.5% | 7.61% (active) | -10.7% (active) | -57.3% (active) | -19.5% (active) | 27.7% | -6.39% (active) | 8.24% (active) | 25% | 28.4% | 12.3% | -30.4% (active) | 2.75% (active) | 17.2% | -31.9% (active) | 2.91% (active) | -33% (active) | -100% (active) | 29.2% | 
C=C1CCC2C3(C)COC(c4c(F)cccc4F)OC3CCC2(C)C1C/C=C1/C(=O)OCC1O (centres undefined) | -60.3% (active) | 13.4% | -62.7% (active) | -33.4% (active) | -72.8% (active) | 65.2% | -21% (active) | -92.2% (active) | -46.8% (active) | -23.7% (active) | -18.7% (active) | 3.23% (active) | 23.2% | -7.73% (active) | -94.2% (active) | 5.05% (active) | -65.5% (active) |  | -51.2% (active) | -4.04% (active)
O=C(c1ccc(O)cc1)C1[C@H](c2ccc(Br)cc2)[C@@H](c2ccccc2)NC12C(=O)Nc1ccc(Br)cc12 (some centres undefined) | 9.58% (active) | 3.5% (active) | -49.3% (active) | -67.7% (active) | -62.9% (active) | 10.6% | -22.7% (active) | -17.8% (active) | 49.1% | 14.8% | -47.3% (active) | -31.5% (active) | 45.8% | 11.8% | -48.7% (active) |  | -76.7% (active) | -100% (active) | 26.2% | -35.7% (active)
CC(=O)NNc1ccc2nnc(-c3ccc(Br)cc3)n2n1 | 103% | 95.5% | 107% | 94% | 68.5% | 102% | 96.1% | 90.2% | 105% | 98.2% | 93.8% | 103% | 121% |  | 93.3% | 93.6% | 95.4% | 100% | 106% | 87.9%
O=C(N=Nc1c(O)[nH]c2ccc(Br)cc12)c1ccc2nc(-c3ccccc3)[nH]c2c1 | -60.5% (active) | 1.09% (active) | -99.2% (active) | -97.5% (active) | -79.7% (active) | -53.3% (active) | -81.9% (active) | -97.9% (active) | -19.9% (active) | -85.9% (active) | 63.2% | -41.1% (active) | -46.7% (active) | -47.8% (active) | -95.2% (active) |  | -58.9% (active) |  | -98.4% (active) | -96% (active)
COc1ccccc1[C@H]1C(C(=O)c2ccc(Cl)cc2)C2(N[C@@H]1c1ccccc1)C(=O)Nc1ccccc12 (some centres undefined) | 3.98% (active) | 0.571% (active) | -37.4% (active) | -71.9% (active) | -73.8% (active) | 10.2% | -63.6% (active) | -60.8% (active) | -2.04% (active) | 5.88% (active) | -18.7% (active) | -53.1% (active) | 55.6% | 13.7% | -31% (active) |  | -87.2% (active) | -97.3% (active) | -36.6% (active) | -74.9% (active)
O=C(Nc1nc2ccc([N+](=O)[O-])cc2s1)Nc1cc(Cl)ccc1I | 17.3% | -5.74% (active) | -41% (active) | -37% (active) | -44.8% (active) | 1.99% (active) | -71% (active) | -74.3% (active) | -36.5% (active) | -52.7% (active) | -58.2% (active) | -42.2% (active) | -42% (active) |  | -23.5% (active) | -14.7% (active) | -94.3% (active) | -82.4% (active) | -52.7% (active) | -54.1% (active)
N#Cc1c(NC(=O)c2ccc(C(F)(F)F)c(Cl)c2)sc2c1CCC(=O)C2 | 19.5% | 0.454% (active) | -56.9% (active) | -87.5% (active) | -86.3% (active) | -22.7% (active) | -88.9% (active) | -87.6% (active) | -23.3% (active) | -68.8% (active) | -62.3% (active) | -25.8% (active) | -37.7% (active) | -55.3% (active) | -84.7% (active) |  | -98.8% (active) | -52.6% (active) | -83.4% (active) | -78.9% (active)
O=C1Nc2ccc(F)cc2/C1=C/c1cccc(OCc2ccccn2)c1 | 42.5% | 4.79% (active) | 54.1% | 30.7% | 28.3% | 23.4% | 24.3% | 35.5% | 44.1% | 36.3% | 10.5% | 26.2% | 116% |  | 7.32% (active) | 36.6% | 31.1% | 1.13% (active) | 65.3% | 26.5%
Nc1n[nH]c2cccc(C#Cc3cccc(NC(=O)Nc4cc(C(F)(F)F)cc(C(F)(F)F)c4)c3)c12 | 7.02% (active) | -57.4% (active) | -67.6% (active) | -93.4% (active) | -70.9% (active) | -2.88% (active) | -75.3% (active) | -73% (active) | -57.3% (active) | -9.94% (active) | -81.8% (active) | -49.7% (active) | -0.721% (active) | -19.7% (active) |  |  | -100% (active) | -100% (active) | -88.5% (active) | -90.9% (active)
O=c1c2ccccc2nc(COc2ccccc2)n1/N=C/c1ccc(N2CCOCC2)cc1 | 77.5% | 103% | 56.8% | 26% |  | 26.4% | 69.8% | 34.1% | 95.7% | 93.9% | 80.8% | 93.8% | 43.9% | 3.55% (active) | 51.5% | 75.6% | 82% | 69.6% |  | 69.4%
N#Cc1ccc(-c2nn(-c3ccc(C(=O)O)cc3)cc2CNc2ccc(Cl)cc2)cc1 | 97.6% | 69.4% | 102% | 90.6% |  | 78.6% | 63.3% | 80.1% | 97.8% | 83.4% | 47.3% | 100% | 107% | 75.9% | 76.8% | 65.2% | 76% | 60.8% | 77.6% | 61.2%
NS(=O)(=O)c1ccc(NC(=O)CSc2ccc(-c3ccc(Cl)cc3)nn2)c(Br)c1 | 32.5% | 74.6% | 29.2% | 8.72% (active) |  | 27.9% | 3.43% (active) | 28.4% | 75.5% | 85.1% | 54.1% | 64.7% | 42.3% | 27% | -25.6% (active) | 35.7% | 68.8% | 19.7% |  | 65.4%
Cn1c(O)c(N=Nc2nc(-c3cc4ccccc4oc3=O)cs2)c2cc(Br)ccc21 | 101% | 100% | 49.8% | 41.4% |  | 47.2% | 14.3% | -6.85% (active) | 100% | 88.7% | 88.5% | 118% | 54.7% | 12.5% | 21.3% | 102% | 96% | 56.7% |  | 65%

Source: PubChem BioAssay (NCI)
